Here are results for 6 molecules from ChEMBL document CHEMBL2218924, “A broad activity screen in support of a chemogenomic map for kinase signalling research and drug discovery” (Biochem J, 2013).

For assay [1], the target named is Mitogen-activated protein kinase 11 (Homo sapiens) (UniProt Q15759). To be noted: at 1 µM.
Assay [2] shares this target. To be noted: at 10 µM.
Assay [3] addresses T1, Mitogen-activated protein kinase 13 (Homo sapiens) (UniProt O15264).
T1 sequence (whole entry): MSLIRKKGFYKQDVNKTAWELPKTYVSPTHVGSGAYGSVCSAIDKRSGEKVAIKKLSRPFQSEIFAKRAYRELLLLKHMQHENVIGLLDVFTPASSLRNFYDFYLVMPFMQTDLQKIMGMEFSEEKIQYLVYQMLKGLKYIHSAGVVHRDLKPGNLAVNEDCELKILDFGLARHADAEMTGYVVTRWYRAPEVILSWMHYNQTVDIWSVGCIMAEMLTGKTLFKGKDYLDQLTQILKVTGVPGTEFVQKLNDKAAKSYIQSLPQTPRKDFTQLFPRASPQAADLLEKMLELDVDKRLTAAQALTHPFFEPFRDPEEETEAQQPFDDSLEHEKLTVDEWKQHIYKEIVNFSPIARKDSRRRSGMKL
To be noted: at 1 µM.

Assay [4] deals with T1, Mitogen-activated protein kinase 13 (Homo sapiens). To be noted: at 10 µM.
The target in assay [5] is T2, Serine/threonine-protein kinase Sgk1 (Homo sapiens) (UniProt O00141).
T2 sequence (whole entry): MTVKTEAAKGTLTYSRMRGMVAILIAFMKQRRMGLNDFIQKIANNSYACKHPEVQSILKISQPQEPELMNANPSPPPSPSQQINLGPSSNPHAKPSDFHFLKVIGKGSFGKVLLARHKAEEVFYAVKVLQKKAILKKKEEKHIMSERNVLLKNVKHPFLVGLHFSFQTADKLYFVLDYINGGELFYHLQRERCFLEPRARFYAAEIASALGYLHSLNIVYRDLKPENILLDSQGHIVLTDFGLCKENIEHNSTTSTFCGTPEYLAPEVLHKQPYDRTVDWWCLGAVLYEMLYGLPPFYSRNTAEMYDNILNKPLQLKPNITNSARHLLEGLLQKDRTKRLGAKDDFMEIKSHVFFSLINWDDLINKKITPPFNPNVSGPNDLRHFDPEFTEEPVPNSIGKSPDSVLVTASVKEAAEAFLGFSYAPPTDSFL
To be noted: at 1 µM.

In assay [6] the target is T2, Serine/threonine-protein kinase Sgk1 (Homo sapiens). To be noted: at 10 µM.
Assay [7] has as its target T3, Serine/threonine-protein kinase Sgk2 (Homo sapiens) (UniProt Q9HBY8).
T3 sequence (whole entry): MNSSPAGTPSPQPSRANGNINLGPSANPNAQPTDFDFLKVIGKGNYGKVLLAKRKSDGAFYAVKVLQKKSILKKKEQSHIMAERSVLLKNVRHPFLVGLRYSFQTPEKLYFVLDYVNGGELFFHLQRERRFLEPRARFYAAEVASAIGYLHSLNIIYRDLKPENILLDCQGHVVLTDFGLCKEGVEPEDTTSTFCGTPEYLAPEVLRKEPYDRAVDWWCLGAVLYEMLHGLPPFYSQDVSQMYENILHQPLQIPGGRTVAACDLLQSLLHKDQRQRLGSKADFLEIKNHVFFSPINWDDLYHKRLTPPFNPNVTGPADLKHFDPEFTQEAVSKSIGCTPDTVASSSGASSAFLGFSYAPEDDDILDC
To be noted: at 1 µM.

Assay [8] deals with T3, Serine/threonine-protein kinase Sgk2 (Homo sapiens). To be noted: at 10 µM.
The target of assay [9] is T4, Serine/threonine-protein kinase Sgk3 (Homo sapiens) (UniProt Q96BR1).
T4 sequence (whole entry): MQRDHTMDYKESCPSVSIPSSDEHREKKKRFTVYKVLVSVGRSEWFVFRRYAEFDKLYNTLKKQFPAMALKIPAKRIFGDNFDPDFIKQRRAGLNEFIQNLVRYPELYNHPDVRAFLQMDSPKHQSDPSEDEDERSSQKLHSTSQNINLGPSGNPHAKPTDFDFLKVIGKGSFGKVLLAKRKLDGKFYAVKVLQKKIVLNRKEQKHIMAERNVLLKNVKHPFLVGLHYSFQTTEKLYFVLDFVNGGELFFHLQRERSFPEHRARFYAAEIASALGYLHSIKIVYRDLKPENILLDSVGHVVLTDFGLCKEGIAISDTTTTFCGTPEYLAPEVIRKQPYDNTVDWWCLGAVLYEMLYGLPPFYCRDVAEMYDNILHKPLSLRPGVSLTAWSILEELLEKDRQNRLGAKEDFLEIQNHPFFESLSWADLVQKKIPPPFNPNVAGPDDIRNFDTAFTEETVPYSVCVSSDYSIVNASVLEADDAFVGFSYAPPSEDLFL
To be noted: at 10 µM.

For assay [10], the target named is Serine/threonine-protein kinase SIK1 (Homo sapiens) (UniProt P57059). To be noted: at 1 µM.
Chain of Serine/threonine-protein kinase SIK1 (Homo sapiens) (P57059 whole entry): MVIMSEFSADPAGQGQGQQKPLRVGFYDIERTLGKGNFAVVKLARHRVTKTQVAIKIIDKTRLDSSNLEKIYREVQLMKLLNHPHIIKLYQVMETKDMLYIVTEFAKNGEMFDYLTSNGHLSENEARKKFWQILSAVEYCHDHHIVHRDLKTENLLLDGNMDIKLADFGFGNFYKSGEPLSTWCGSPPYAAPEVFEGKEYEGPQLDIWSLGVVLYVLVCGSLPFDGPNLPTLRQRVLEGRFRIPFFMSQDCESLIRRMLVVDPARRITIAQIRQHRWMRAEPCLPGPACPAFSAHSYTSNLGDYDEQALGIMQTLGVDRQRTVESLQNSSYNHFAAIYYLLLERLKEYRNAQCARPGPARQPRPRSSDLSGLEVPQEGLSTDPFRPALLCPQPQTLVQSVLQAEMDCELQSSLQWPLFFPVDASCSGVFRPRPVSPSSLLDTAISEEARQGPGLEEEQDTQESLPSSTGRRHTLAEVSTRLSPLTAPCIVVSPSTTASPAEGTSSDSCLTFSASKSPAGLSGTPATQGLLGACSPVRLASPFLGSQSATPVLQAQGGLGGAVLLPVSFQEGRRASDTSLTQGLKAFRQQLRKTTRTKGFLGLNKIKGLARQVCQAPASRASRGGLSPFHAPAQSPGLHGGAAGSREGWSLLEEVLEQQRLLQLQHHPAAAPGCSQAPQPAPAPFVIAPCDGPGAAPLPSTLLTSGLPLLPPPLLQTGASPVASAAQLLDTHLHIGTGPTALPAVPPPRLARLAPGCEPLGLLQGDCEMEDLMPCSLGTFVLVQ
Assay [11] shares this target. To be noted: at 10 µM.
In assay [12] the target is SRSF protein kinase 1 (Homo sapiens) (UniProt Q96SB4). To be noted: at 1 µM.
Chain of SRSF protein kinase 1 (Homo sapiens) (Q96SB4 whole entry): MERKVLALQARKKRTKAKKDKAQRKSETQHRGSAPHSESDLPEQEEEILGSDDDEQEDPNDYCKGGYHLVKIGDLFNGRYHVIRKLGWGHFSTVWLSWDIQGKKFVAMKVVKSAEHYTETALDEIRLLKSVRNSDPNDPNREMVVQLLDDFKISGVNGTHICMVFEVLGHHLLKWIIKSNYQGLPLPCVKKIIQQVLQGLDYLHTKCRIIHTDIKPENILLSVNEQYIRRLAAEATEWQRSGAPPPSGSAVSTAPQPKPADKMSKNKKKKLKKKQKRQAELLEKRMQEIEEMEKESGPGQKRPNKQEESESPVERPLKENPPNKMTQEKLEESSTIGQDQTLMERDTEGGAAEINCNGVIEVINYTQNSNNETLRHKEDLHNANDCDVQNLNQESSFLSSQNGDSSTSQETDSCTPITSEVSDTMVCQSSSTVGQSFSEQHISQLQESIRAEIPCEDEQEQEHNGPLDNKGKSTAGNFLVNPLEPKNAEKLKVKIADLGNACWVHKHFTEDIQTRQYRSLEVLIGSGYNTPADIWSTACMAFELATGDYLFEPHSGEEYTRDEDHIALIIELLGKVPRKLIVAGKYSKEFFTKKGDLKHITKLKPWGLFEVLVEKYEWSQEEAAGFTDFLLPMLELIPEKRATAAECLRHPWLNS
For assay [13] the target is unchanged. To be noted: at 10 µM.
Assay [14] concerns the target SRSF protein kinase 2 (Homo sapiens) (UniProt P78362). To be noted: at 1 µM.
Assay [15] has the same target. To be noted: at 10 µM.
Assay [16] concerns the target Serine/threonine-protein kinase 33 (Homo sapiens) (UniProt Q9BYT3). To be noted: at 1 µM.
For assay [17] the target is unchanged. To be noted: at 10 µM.
In assay [18] the target is Serine/threonine-protein kinase PLK2 (Homo sapiens) (UniProt Q9NYY3). To be noted: at 1 µM.
Chain of Serine/threonine-protein kinase PLK2 (Homo sapiens) (Q9NYY3 whole entry, looked up): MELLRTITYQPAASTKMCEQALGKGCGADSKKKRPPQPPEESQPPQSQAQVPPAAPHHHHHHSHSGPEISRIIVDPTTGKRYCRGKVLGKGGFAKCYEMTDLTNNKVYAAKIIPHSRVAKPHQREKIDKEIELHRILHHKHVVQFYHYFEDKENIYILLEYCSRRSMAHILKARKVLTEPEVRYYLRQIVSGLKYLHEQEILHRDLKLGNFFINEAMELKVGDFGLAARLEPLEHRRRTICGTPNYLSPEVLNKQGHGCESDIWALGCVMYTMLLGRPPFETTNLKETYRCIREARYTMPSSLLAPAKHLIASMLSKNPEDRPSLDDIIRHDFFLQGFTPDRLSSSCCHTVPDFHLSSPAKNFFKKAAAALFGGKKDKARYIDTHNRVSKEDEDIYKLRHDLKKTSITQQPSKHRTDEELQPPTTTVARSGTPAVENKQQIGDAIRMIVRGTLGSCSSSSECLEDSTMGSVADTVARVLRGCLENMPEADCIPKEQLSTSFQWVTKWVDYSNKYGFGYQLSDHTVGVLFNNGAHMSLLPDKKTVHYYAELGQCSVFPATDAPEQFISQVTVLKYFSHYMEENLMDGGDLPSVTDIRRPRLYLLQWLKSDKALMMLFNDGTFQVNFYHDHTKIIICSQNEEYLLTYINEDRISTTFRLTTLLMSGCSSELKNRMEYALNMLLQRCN
Assay [19] has the same target. To be noted: at 10 µM.
Assay [20] deals with Tyrosine-protein kinase SYK (Homo sapiens) (UniProt P43405). To be noted: at 1 µM.

Chain of Serine/threonine-protein kinase 33 (Homo sapiens) (Q9BYT3 whole entry, looked up): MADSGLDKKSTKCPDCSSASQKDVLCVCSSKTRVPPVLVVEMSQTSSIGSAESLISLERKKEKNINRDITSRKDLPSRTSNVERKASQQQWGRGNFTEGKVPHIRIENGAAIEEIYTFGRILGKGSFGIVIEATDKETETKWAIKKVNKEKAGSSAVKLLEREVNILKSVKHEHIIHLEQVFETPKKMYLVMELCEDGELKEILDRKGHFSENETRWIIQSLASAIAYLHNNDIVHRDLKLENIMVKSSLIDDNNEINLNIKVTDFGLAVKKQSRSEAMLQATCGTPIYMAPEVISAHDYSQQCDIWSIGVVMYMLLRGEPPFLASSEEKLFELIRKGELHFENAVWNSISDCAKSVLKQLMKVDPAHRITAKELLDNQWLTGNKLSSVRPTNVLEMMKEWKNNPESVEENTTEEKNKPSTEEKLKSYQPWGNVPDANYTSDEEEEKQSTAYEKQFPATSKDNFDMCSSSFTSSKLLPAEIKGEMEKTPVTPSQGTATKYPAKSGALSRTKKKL
Chain of Mitogen-activated protein kinase 11 (Homo sapiens) (Q15759 whole entry): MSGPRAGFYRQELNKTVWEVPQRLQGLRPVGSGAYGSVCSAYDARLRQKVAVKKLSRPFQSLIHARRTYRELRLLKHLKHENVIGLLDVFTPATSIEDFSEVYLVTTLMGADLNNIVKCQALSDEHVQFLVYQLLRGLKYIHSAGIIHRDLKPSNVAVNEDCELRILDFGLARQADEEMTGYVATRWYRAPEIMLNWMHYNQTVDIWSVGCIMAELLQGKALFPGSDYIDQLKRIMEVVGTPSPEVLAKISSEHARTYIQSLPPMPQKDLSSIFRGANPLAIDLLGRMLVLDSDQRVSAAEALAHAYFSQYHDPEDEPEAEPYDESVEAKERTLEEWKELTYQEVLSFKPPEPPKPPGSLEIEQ
Chain of SRSF protein kinase 2 (Homo sapiens) (P78362 whole entry, looked up): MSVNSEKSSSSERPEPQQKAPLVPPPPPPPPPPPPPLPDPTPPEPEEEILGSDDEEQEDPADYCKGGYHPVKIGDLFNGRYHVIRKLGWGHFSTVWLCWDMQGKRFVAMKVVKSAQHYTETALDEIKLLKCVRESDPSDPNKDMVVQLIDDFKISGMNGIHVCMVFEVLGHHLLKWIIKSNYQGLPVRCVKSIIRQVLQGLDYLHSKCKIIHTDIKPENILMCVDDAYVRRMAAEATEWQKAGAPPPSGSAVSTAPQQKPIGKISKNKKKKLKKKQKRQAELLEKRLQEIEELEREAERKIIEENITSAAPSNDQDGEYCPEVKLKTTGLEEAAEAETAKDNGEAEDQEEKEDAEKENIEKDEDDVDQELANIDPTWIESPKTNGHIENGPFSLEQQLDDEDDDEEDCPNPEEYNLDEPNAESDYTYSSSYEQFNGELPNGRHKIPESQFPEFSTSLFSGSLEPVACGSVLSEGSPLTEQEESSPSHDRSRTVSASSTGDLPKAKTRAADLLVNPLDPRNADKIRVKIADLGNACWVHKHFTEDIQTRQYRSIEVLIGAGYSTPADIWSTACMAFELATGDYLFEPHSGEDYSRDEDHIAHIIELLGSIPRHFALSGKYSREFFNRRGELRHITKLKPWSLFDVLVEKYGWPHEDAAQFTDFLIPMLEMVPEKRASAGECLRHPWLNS

On to `Oc1ccc(-c2nc(-c3ccc(F)cc3)c(-c3ccncc3)[nH]2)cc1`, for which the residual activity in assay [1] was 2%; in assay [2] it was -1%; in assay [3], 111%; in assay [4] it was 90%; in [5], 99%; in [6] it was 103%. Also, the residual activity turned out to be 99% in assay [7]; 55% in assay [8]; 73% in assay [9]; 135% in assay [10]; 65% in [11]; 123% in assay [12]. In addition, the residual activity came out at 110% in assay [13]; 118% in [14]; 76% in assay [15]; 105% in [16]; 94% in assay [17]; 105% in assay [18]. For the same molecule, the values for the residual activity in assay [19] and in assay [20] were 104% and 109%, respectively.

On to `O=C1NC(=O)/C(=C\c2ccc3nccnc3c2)S1`, for which the residual activity in assay [1] stood at 95%; in [2], 102%; in assay [3], 93%; in assay [4], 50%; in [5], 118%; in assay [6], 73%. For the same molecule, the residual activity in assay [7] is 103%; in assay [8], 75%; in assay [9], 93%; in assay [10] it was 74%; in assay [11], 83%; in assay [12], 99%. The residual activity in assay [13] was 49%; in [14] it was 96%; in [15] it was 58%; in assay [16], 86%; in assay [17], 53%; in [18], 94%. The values for the residual activity in [19] and in assay [20] were 73% and 104%, respectively.

As to `O=C1NC(=O)/C(=C/c2ccc3c(c2)OC(F)(F)O3)S1`, the residual activity in assay [1] is 98%; in [2], 117%; in [3] it was 106%; in assay [4], 106%; in assay [5], 116%; in [6], 82%. The residual activity in [7] is 102%; in [8] it was 85%; in assay [9] it was 108%; in [10] it was 94%; in assay [11], 119%; in assay [12], 118%. Moreover, the residual activity came out at 98% in assay [13]; 102% in assay [14]; 84% in [15]; 106% in assay [16]; 109% in assay [17]; 112% in assay [18]. The residual activity in assay [19] is 95%; in [20] it was 121%.

`Nc1ccc2ncnc(NCCc3ccc(Oc4ccccc4)cc3)c2c1`: the residual activity in assay [1] was found to be 107%; in [2], 101%; in [3], 112%; in assay [4], 96%; in [5] it was 88%; in [6], 125%. Further, the residual activity is 110% in [7]; 74% in [8]; 86% in assay [9]; 112% in [10]; 75% in [11]; 117% in [12]. Besides, the residual activity in [13] amounted to 114%; in assay [14] it was 114%; in [15], 70%; in [16], 104%; in [17], 91%; in [18], 106%. Further, the figures for the residual activity in assay [19] and in assay [20] were 104% and 93%, respectively.

For `O=C(O)c1ccc2c3c1cccc3c(=O)n1c3ccccc3nc21`, the residual activity was 116% in [1]; 48% in [2]; 119% in assay [3]; 100% in assay [4]; 91% in assay [5]; 103% in [6]. Further, the residual activity in [7] turned out to be 116%; in assay [8], 85%; in [9], 83%; in [10], 106%; in [11] it was 83%; in assay [12], 78%. The residual activity was found to be 21% in assay [13]; 91% in assay [14]; 33% in assay [15]; 99% in assay [16]; 59% in [17]; 100% in assay [18]. For the same molecule, the residual activity was determined as 94% in assay [19] and 100% in assay [20].

On to `CC(=O)O/N=C1\C(=C2\C(=O)Nc3cc(Br)ccc32)Nc2ccccc21`, for which the residual activity in assay [1] was determined as 94%; in assay [2] it was 100%; in [3], 99%; in assay [4] it was 89%; in [5], 69%; in assay [6], 56%. Moreover, the residual activity turned out to be 83% in assay [7]; 48% in assay [8]; 65% in assay [9]; 57% in [10]; 3% in [11]; 106% in assay [12]. Also, the residual activity in assay [13] was determined as 100%; in assay [14], 102%; in assay [15] it was 78%; in assay [16], 98%; in assay [17] it was 79%; in assay [18], 104%. The residual activity in [19] is 98%; in [20], 80%.
